FMDV inh: High Throughput Screening for Foot and Mouth Disease Virus Antivirals; FMDV antiviral cell-based qHTS; Potency, µM (series often up to 57.9 µM), inactives show top-dose activity change, negative = inhibition, actives largely listed as inhibitors; 1.2% of 410,000 active; calls by dose curve; tested in HEK293T cells; also: read-out not given here; potency is read from the fitted curve at half-maximal effect; nearly all actives have a fitted effect of over 45% in size
HCMV antiviral: qHTS Assay for inhibitors of the human cytomegalovirus (HCMV); HFF cells, HCMV-luciferase reporter, 72 h; stronger effect = lower value; activity change, negative = inhibition, % at 57.5 µM; 4.5% of 410,000 active; AID 1259415, 2018; in the data active = activity change below about -60%; inconclusive = no clear call, values can overlap the other calls; inactive = above about -39%
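Cell-based, HFFs, 1000 cells/well, 16 h 37C; cpds in DMSO + HCMV-luc, MOI 1 PFU/cell; 72 h 37C; OneGlo luminescence after 5 min RT; norm. to buffer vs Salinomycin 10uM.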
RE007 growth inh: qHTS Assay for Inhibitors of the HIV-1 protein Vpr. S. pombe RE007 Vpr strain, BacTiter-Glo ATP luminescence, 24 h. Potency, µM (titrated, usually from 92.2 µM), for inactives: at the top dose activity change, negative = less growth, most hits filed as inhibitors. 0.21% of 360,000 active; active = well fitted falling curve with a large enough effect; inconclusive = small, poorly fitted or top-dose-only effect; inactive = no such curve, though single readings can be large or run the other way; also: potency is read from the fitted curve at half-maximal effect; nearly all actives have a fitted effect of over 50% in size
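Fission yeast strain RE007, carrying one chromosomally integrated HIV-1 vpr copy, was seeded at OD 0.01 in PMG+AL medium with 23 nL pinned compound. After 24 h at 30 °C and 99% humidity, viability was read by BacTiter-Glo luminescence.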
Giardia FBPA inh: qHTS Assay for Inhibitors of Fructose-1,6-bisphosphate Aldolase from Giardia Lamblia | purified Giardia FBPA | Potency, µM (doses to about 59.6 µM), for inactives: at the highest dose activity, negative = inhibition, usual class: inhibitors | 0.71% of 290,000 active; also: potency is read from the fitted curve at half-maximal effect; nearly all actives have a fitted effect of over 55% in size
Target sequence (A8B2U2 whole entry, looked up): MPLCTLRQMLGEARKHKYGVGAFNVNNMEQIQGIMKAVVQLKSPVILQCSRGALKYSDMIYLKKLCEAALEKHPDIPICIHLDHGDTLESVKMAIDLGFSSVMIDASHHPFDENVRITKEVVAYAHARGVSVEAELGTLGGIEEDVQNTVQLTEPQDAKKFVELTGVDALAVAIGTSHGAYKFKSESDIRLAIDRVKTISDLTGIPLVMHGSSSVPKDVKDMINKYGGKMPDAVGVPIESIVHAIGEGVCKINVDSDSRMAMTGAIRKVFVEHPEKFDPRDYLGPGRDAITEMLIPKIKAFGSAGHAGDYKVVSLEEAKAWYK
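Giardia FBPA (40 nM reagent) was preincubated 10 min at RT with compound (up to 57.5 uM final), then substrate plus GAPDH/TPI/NAD/arsenate coupling system with diaphorase/resazurin was added; resorufin fluorescence (525/598 nm) was read after 20 min.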
Sm TGR block: qHTS Assay for the Inhibitors of Schistosoma Mansoni Peroxiredoxins; purified TGR, DTNB reduction, TNB absorbance 405 nm; Potency, µM (top dose mostly 114 µM), for the others: at the highest dose activity change, negative = inhibition, hits mostly inhibitors; 3% of 360,000 active; also: potency is read from the fitted curve at half-maximal effect; nearly all actives have a fitted effect of over 60% in size
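First, TGR (20 nM dispensed) and NADPH were mixed with compound. Second, a 15 min room-temperature incubation followed. Third, further NADPH and then DTNB were added to start the reaction. Finally, TNB absorbance was monitored kinetically.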
TbPYK inhibitor: qHTS of Trypanosoma Brucei Inhibitors | pyruvate kinase (Trypanosoma brucei), Q57TT1 | TbPYK enzyme, Kinase-Glo Plus ATP luminescence, 45 min | Potency, µM (series often up to 76.8 µM), inactives show at the highest dose activity, negative = inhibition, usual class: inhibitors | 0.12% of 410,000 active; also: potency is read from the fitted curve at half-maximal effect; nearly all actives have a fitted effect of over 50% in size
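Luminescent Kinase-Glo Plus end-point after 45 min room-temperature reaction of T. brucei pyruvate kinase started with 130 uM ADP (final). Buffer TEA 50 mM pH 7.2 with KCl, MgCl2, BSA, Tween-20; titration-based qHTS with fitted concentration-effect curves.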
* = called active by the depositor; ? = inconclusive; nt = no result given; ! = a repeat was not active; [ ] = remark or other dose. Sampled rows, rich in hits. Any-hit rate of the full collection: about 7.7%. Unless noted, calls follow the shape of the dose curve; as a rule, active = well fitted curve in the direction sought with a large enough effect; inconclusive = small, poorly fitted or top-dose-only effect, or another doubt; inactive = no such curve, though single readings can be large; an effect the other way counts as inactive or inconclusive. % is scaled to controls: 0 for no effect and ±100 for the full control effect.

SMILES | FMDV inh | HCMV antiviral | RE007 growth inh | Giardia FBPA inh | Sm TGR block | TbPYK inhibitor
CCOC(=O)Nc1ccc(NS(=O)(=O)c2ccc(C)cc2)cc1 | 42% | 56 | 2% | -4% | -22% | 5%
Cc1cccc(-c2c3c(=O)n(C)c(=O)n(C)c3cn2-c2ccccc2O)c1 | 0% | -24 | -6% | 13µM* | -11% | 4%
CCc1ccc(C2=CC(c3cccc(Br)c3)n3nnnc3N2)cc1 (centres undefined) | 0% | -66* | nt | nt | 25µM* | 5%
COc1ccc(C)cc1NC(=O)N(Cc1ccc(C)o1)C1CCN(C(C)=O)CC1 | -19% | 26 | nt | nt | -1% | -6%
C=CCN1C[C@H](COC(=O)c2cccc(C)c2)Oc2cccc(F)c2S1(=O)=O | nt | 2 | nt | nt | nt | nt
CCCCn1nnnc1C(c1cc2ccccc2o1)N1CCN(c2cc(C)nc3ccccc23)CC1 (centres undefined) | -17% | -103* | -16% | nt | nt | 1%
COCC(=O)Nc1nc2ccccc2s1 | 28% | 151 | 1% | 9% | 2% | -1%
CN(CCCNC(=O)Cn1c(=O)c2cccn2c2ccccc21)Cc1ccccc1 | 0% | -88* | -7% | nt | -16% | 0%
CCOc1ccc(-c2cc(NC(=O)Nc3ccc(Cl)cc3)c(C(=O)OC)s2)cc1 | 8% | 19 | nt | nt | 3% | -9%
CC1Sc2ccc(S(=O)(=O)N3CCC(C(=O)NCCc4ccccc4)CC3)cc2NC1=O (centres undefined) | -22% | 53 | 8% | nt | 5% | 2%
O=C(NCC1CCCO1)c1ccc(COc2ccc(F)cc2)o1 (centres undefined) | nt | 21 | 2% | 1% | 35µM* | -9%
Cc1ccc2nc(-c3ccncc3)cc(-c3ccccc3)c2c1 | 0% | 6 | ? | 1% | -14% | -1%
CS(=O)(=O)N(Cc1ccccc1)c1ccc(C(=O)Nc2ccc(Cl)cc2)cc1 | ? | -88* | nt | nt | 0% | -6%
COc1ccc(OC)c(-c2ccnc(-n3ncc(C(=O)N(C)CCc4ccccn4)c3C)n2)c1 | -11% | nt | nt | nt | nt | nt
Cc1ccc(C(=O)CCS(=O)(=O)c2ccc(Br)cc2)cc1 | 11% | 32 | 9% | -3% | 0.4µM* | 2%
CSc1oc(-c2ccco2)nc1S(=O)(=O)c1ccc(C)cc1 | 13% | -1 | -2% | -5% | ? | 4%
O=C(Nc1nccs1)c1cc(-c2ccco2)nc2ccccc12 | -25% | 17 | -1% | -13% | 56µM* | -2%
O=C1COc2ccc(C(=O)COC(=O)c3ccc([N+](=O)[O-])cc3Cl)cc2N1 | ? | -6 | 7% | nt | 40µM* | -4%
Cc1cc(C)c(OCCCn2ccnc2)c(C)c1 | -21% | -3 | -4% | ? | 0% | -10%
CC(C)(C)c1nnc2sc(SCC(=O)c3ccccc3)nn2c1=O | -54% | 67 | -22% | -8% | ? | -3%
CCOC(=O)COc1nc(-c2ccc(C)cc2)cc(-c2ccco2)c1C#N | -5% | ? | -12% | -6% | -2% | -2%
O=C1CSC(=S)N1c1cccc(Br)c1 | ? | -77* | ? | -9% | -3% | 1%
O=[N+]([O-])c1ccc(CN2[C@H](COCc3ccccc3)C=CS2(=O)=O)cc1 | nt | -29 | nt | nt | nt | nt
COc1ccccc1Nc1nn2c(=O)c3ccc(C(=O)NC4CCCCC4)cc3nc2s1 | ? | 0 | nt | nt | 1% | 4%
CCOc1cc(/C=N/NC(=O)c2ccc(CN3CCOCC3)cc2)ccc1OCc1ccccc1 | 22µM* | -73* | -24% | 6% | -6% | 2%
SMILES | FMDV inh | HCMV antiviral | RE007 growth inh | Giardia FBPA inh | Sm TGR block | TbPYK inhibitor
CC1Oc2cc3c(-c4c(O)cc(O)c5c(O)c6c(cc45)OC(C)C(C)C6=O)c(O)cc(O)c3c(O)c2C(=O)C1C (centres undefined) | ? | nt | -16% | ? | 32µM* | -4%
CCOc1ccc(C2=CC(c3cccc(Br)c3)n3c(nc4ccccc43)N2)cc1Cl (centres undefined) | 3% | 96 | nt | nt | ? | 4%
Cc1cc2c(cc1S(=O)(=O)NCc1ccccc1)OCC(=O)N2 | 7% | -87*! | 7% | 0% | -14% | 0%
Cc1ccc(S(=O)(=O)CCC(=O)Oc2ccc(-c3nnco3)cc2)cc1 | -7% | 15 | 30% | nt | 20µM* | -5%
COc1ccccc1N1CCN(S(=O)(=O)c2c(C)sc3ncn(CC(=O)Nc4ccccc4F)c(=O)c23)CC1 | -18% | 0 | nt | nt | 2% | -16%
COc1cc([N+](=O)[O-])cc(/C=N/NC(=O)c2ccc(C)nc2)c1O | -1% | -32 | 8% | ? | -19% | -8%
O=C(O)/C=C/C(=O)Nc1ccc(SC(F)(F)F)cc1 | -14% | 20 | 12% | 25% | -14% | 3%
Cc1ccc(Cn2c(SCc3ccc(C(=O)N4CCCCCC4)cc3)nc3ccncc32)cc1 | -37% | -24 | nt | nt | 0% | 1%
O=C(NC1CCCC1)C(c1ccc(F)cc1)N(Cc1ccc(F)cc1)C(=O)CCl (centres undefined) | ? | -67* | 8% | -3% | 5.6µM* | -14%
CCCCC1(Cc2cccc([N+](=O)[O-])c2)C(=O)N(c2ccccc2)N(c2ccccc2)C1=O | ? | -64* | 9% | -3% | 6% | -8%
CCOc1ccccc1NC(=O)CN1C(=O)COc2ccc(S(=O)(=O)NC3CCCC3)cc21 | 14% | -2 | nt | nt | -10% | -4%
O=C(CSCc1ccccc1)N/N=C/c1cc2c(cc1Br)OCO2 | -7% | -73* | -22% | 6% | -14% | -1%
O=C1C=C(NCc2ccccc2)c2ccccc2C1=O | -16% | -84* | ? | 1.3µM* | 28µM* | 3%
CCOc1ccc(N(C)S(=O)(=O)c2ccc3c(c2)CCCN3C(C)=O)cc1 | ? | -18 | nt | nt | 6% | -2%
O=C(O)CCc1ccc(-c2cccs2)n1CCC(=O)O | 4% | 20 | -11% | -14% | 7.1µM* | -7%
O=C(c1ccco1)N(Cc1cc2ccccc2[nH]c1=O)CC1CCCO1 (centres undefined) | -16% | -28 | 34% | 2% | -7% | -3%
CCN(c1ccccc1)S(=O)(=O)c1cc(C(=O)Nc2ccc(F)c(F)c2)ccc1F | 11µM* | -91* | 13% | 2% | -1% | -6%
CCC(C(=O)Nc1ccc2c(c1)OCCO2)n1c(=O)[nH]c2ccccc2c1=O (centres undefined) | -2% | -73* | 6% | 3% | 0% | 4%
CCOC(=O)COc1ccc(/C=C/[N+](=O)[O-])c(OCC(=O)OCC)c1 | 14µM* | -105* | 13% | -1% | 17% | -8%

High-throughput results (PubChem BioAssay)
